Only some compounds are listed: those with a hit (about 1.4% of all), similar ones and a draw of the others.
MbtI inh: MbtI salicylate synthase inhibition; P9WFX0; purified MbtI enzyme, fluorescence intensity read-out; inhibition, % (test concentration not listed); 0.89% of 100,000 active; in the data active means inhibition mostly above about 56%, no sharp cut-off; inactive means mostly below about 77%
MenB inh: blocks the Mycobacterium tuberculosis MenB enzyme | 0.43% of 100,000 active | inhibition, % (test concentration not listed) | P9WNP5 | MenB enzyme assay, absorbance read-out; in the data active means inhibition above about 21%, passing the limit was not always enough
PV pol inh: poliovirus RNA polymerase inhibition; P03300; poliovirus polymerase elongation, fluorescence polarization; stronger effect = lower value; % elongation, % (compound at 16.7 µg/mL); 0.66% of 150,000 active; in the data active means % elongation below about 90%
Target sequence (P03300 1749-2209 limits assumed): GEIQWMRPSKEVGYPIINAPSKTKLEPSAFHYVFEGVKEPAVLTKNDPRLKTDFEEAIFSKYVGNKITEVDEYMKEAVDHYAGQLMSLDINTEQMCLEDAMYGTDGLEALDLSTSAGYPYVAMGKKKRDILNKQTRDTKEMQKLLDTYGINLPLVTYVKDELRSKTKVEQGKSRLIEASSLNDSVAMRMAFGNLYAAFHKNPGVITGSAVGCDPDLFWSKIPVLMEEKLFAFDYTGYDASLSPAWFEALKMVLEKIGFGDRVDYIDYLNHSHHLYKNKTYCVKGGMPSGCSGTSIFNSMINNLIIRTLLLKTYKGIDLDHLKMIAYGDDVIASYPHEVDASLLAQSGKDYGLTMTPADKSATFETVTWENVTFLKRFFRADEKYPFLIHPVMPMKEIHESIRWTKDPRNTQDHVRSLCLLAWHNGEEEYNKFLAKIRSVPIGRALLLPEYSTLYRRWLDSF
AID504770: E. coli YBA685 growth inhibition, screen for V. cholerae RctB inhibitors; E. coli YBA685 rctB-dependent plasmid, OD600 growth, 3 h; stronger effect = lower value; 0.27% of 130,000 active; z-score (test concentration not listed); AID 504770; in the data active means z-score below about -2, passing the limit was not always enough
* marks the source's active call; other numbers are inactive results; nt = not tested or not shown; ! = not confirmed by another sample.

SMILES	MbtI inh	MenB inh	PV pol inh	AID504770
CN(C)S(=O)(=O)c1ccc2oc(NN)nc2c1	-2	4	103	0.05
CC1=CC(=O)C(CCCCCC2=CC(=O)C(C)=CC2=O)=CC1=O	95*	7	103	1.3
CCCCN(C)Cc1cccc(OC)c1OC	-8	-11	102	-0.4
O=C1COc2ccc(-c3cc(-c4ccccc4)c4c(n3)-c3ccccc3OC4)cc2N1	nt	nt	109	nt
Cc1ccc2nc(NC(=O)CN3C(=O)C4C5C=CC(C5)C4C3=O)sc2c1 (stereo not drawn)	nt	nt	nt	-3.5
O=C(Cc1cnn(-c2ccccc2)c1)c1ccc(O)c(O)c1O	82*	-7	100	0.65
CN=C1SC(CC(=O)Nc2ccccc2)C(=O)N1C (stereo not drawn)	-8	-8	nt	0.4
COc1ccc(S(=O)(=O)C(F)(F)F)cc1NC(C)=O	4	nt	103	1.1
CCN(CC)CC(=O)N1CCCC1=O	0	43*	100	-0.25
COC(=O)c1c(-c2cccs2)csc1NC(=O)COc1c(C)ccc(C)c1C	nt	nt	62*	nt
C#CCN1C(=O)C2C(C(=O)NC)C3C=CC2(O3)C1C(=O)NCc1ccc(OC)cc1 (stereo not drawn)	-1	54*	101	0.7
Cc1c(-c2ccnc(N)n2)cnn1-c1ccccc1	nt	nt	nt	-0.6
O=c1cc(CSc2nnnn2-c2ccccc2)nc(Nc2ccc(F)cc2)[nH]1	-10	nt	nt	-3.3*
O=C(O)COc1ccc(-c2nnco2)cc1	-1	-31	89*	0.15
Cc1[nH]c2ccc(Cl)cc2c(=O)c1CN1CCCC(C)C1 (stereo not drawn)	-2	-7	104	-0.65
N#CS/C=C/C(=O)c1ccccc1	100*	-51	96	-2.7*
CCNC(=O)CCOc1cccc(C)c1	0	2	52*	-0.05
Cc1sc2c(c1C)CSC(C(=O)O)=C2	98*	-20	100	-1.4
COC(=O)/C=C1/OC(c2ccc(Cl)cc2)=CC1=O	100*	-58	108	-0.75
CC1CN(c2nc(-c3cccs3)cc(C(F)(F)F)c2C#N)CC(C)O1 (stereo not drawn)	nt	nt	nt	-0.1
CCOC(=O)/C=C(\C)Sc1cc(=O)oc2ccccc12	-4	0	84*	-0.35
NS(=O)(=O)c1ccc(N2C(=O)CSC2=S)cc1	57*	-75	99	-1.2
CC(O)c1nc2ccccc2s1 (stereo not drawn)	9	-23	100	-0.55
Cc1ccc2cccc(I)c2n1	12	-5	103	-2.5*
Nc1nc(NCc2ccccc2OC(F)(F)F)n[nH]1	nt	nt	nt	-0.75
SMILES	MbtI inh	MenB inh	PV pol inh	AID504770
CCOC(=O)CCn1cc(/C=C(\C#N)C(N)=S)c(-c2ccccc2)n1	51	-53	89*	0.95
Cc1ccc(-c2n[nH]c(=S)[nH]c2=O)cc1	30	-26	107	0.3
CCc1ccc(N2C(=O)CC(Sc3ccccn3)C2=O)cc1 (stereo not drawn)	69*	-31	103	-0.55
S=c1[nH]cc2ccccn12	59	-20	113	0.85
CC(C)Sc1n[nH]c(=S)s1	98*	-104	88*	-0.5
O=c1c(=Nc2ccc(O)cc2)c(=O)c2ccccc12	42	nt	49*	0.1
Cc1sc2c(c1C)C1=NS(=O)(=O)CCN1C=N2	112	-33	76*	0.35
Cc1ccccc1Nc1nc(N)nc(COC(=O)CCCN=C2NS(=O)(=O)c3ccccc32)n1	-8	-1	86*	0.65
COc1ccc(C2=Nc3ccccc3SC(c3ccccc3)C2)cc1 (stereo not drawn)	3	-2	103	1.2
COC(=O)c1c(-c2cccs2)csc1NC(=O)COc1ccccc1	nt	nt	66*	nt
NC(=O)N/N=C/c1cn(-c2ccccc2)nc1-c1ccccc1	-6	7	100	0.2
COc1ccc(C2(CNC(=O)c3ccco3)CCOCC2)cc1	nt	-13	78*	0.15
CN1CCN(C(=O)c2cc3ccccc3nc2Cl)CC1	nt	nt	nt	0.7
COc1ccc(C2C(C(=O)O)c3ccccc3C(=O)N2Cc2ccc(Cl)cc2)cc1 (stereo not drawn)	5	5	103	0.45
O=C(CSc1ccc(Cl)cc1)c1ccco1	61*	nt	100	-0.05
O=C1c2c(O)ccc(O)c2C(=O)c2c(NCCNCCO)ccc(NCCNCCO)c21	-7	0	-53*	1.4
Cc1ccc(SC#N)c(N)n1	nt	nt	nt	-2.5*
CN1CCN(c2ccc(Cl)cc2NC(=O)c2cccc(S(=O)(=O)N3CCc4ccccc43)c2)CC1	-9	-6	108	-0.4
O=S(=O)(c1cccs1)c1cccs1	nt	nt	nt	-0.65
COC(=O)c1cn(CC(=O)NC2CCCCCC2)c2ccccc12	-1	31*	100	0.65
O=C1C=C/C(=N/N(Cc2ccccc2)c2ccccc2)O1	90*	1	101	-0.7
CCc1nc2ccc(C(=O)NCCN3CCN(c4cccc(Cl)c4)CC3)cc2nc1CC	-21	-106	99	1.4
Cc1cc(C)nc(SCC(=O)OCC(=O)c2ccc3[nH]c(=O)[nH]c3c2)n1	0	2	101	-0.6
N/C(=N\OC(=O)N1CCOCC1)c1ccccc1	-3	8	100	-2.7*
O=C1C=CC(=NS(=O)(=O)c2cccs2)C=C1	nt	nt	nt	-1.2
SMILES	MbtI inh	MenB inh	PV pol inh	AID504770
Cc1sc(NC(=O)C(C)Oc2ccc(Cl)cc2Cl)c(C(N)=O)c1C (stereo not drawn)	nt	-23	75*	1.5
O=C(CSc1nc2ccccc2s1)c1ccccc1	nt	nt	nt	0.25
COc1cc2c(C(=O)N3CCN(c4ccccc4C)CC3)c(C)oc2cc1Br	1	9	103	1.4
O=C(CCn1c(=O)oc2ccccc21)Oc1cccc(Cl)c1	nt	nt	nt	0.6
Cc1nc2ccccc2c2oc(C(=O)NCCN3CCCCCC3)cc12	nt	nt	nt	-0.3
CC1=C/C(=C/N(C)c2ccccc2)C(=O)S1	28	-147	100	-0.7
CS(=O)(=O)N1CCC(C(=O)NC2CCCCC2)CC1	-3	-31	101	-0.8
O=C(Nc1noc2ccccc12)c1cc2c(s1)-c1ccccc1CC2	-331	-3	100	0.1
O=c1cc(CSc2ncccn2)c2cc3c(cc2o1)CCC3	13	1	100	-0.15
CCN(CC(=O)Nc1ccc(S(=O)(=O)N(C)C)cc1)CC(=O)Nc1ccccc1C(F)(F)F	-5	-40	99	-0.5
CC1CN(Cn2nc(C(=O)O)c3ccccc32)CC(C)O1 (stereo not drawn)	-5	-22	100	-0.75
COc1cc(CN2CCc3nc(N4CCN(c5ccccn5)CC4)ncc3C2)cc(OC)c1OC	nt	nt	102	nt
S=C(NCc1ccc2c(c1)OCO2)N(Cc1ccco1)Cc1cccs1	60*	-39	88*	0.85
O=c1c2ccccc2[se]n1-c1ccccc1	103*	5	99	nt
O=c1[nH][nH]c(=S)n1C1CC1	71*	38*!	99	1.6
Cc1ccccc1NC(=O)CCC(=O)O	9	11	102	1.6
COCC(C)NCc1ccc2ccccc2c1 (stereo not drawn)	-7	-22	100	-1.8

Screening results from PubChem.
